TIM10 inh: inhibits growth of TIM10 yeast strain; S. cerevisiae TIM10 strain growth, BacTiter-Glo luminescence, 24 h; inhibition, % at 10 µM; 1.4% of 330,000 active; AID 463195;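 active = inhibition of 40% or more at the single tested concentration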;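 also: wild-type TIM10 isogenic control strain grown at permissive 25 °C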
tim10-1 inh: tim10-1 yeast growth inhibition; S. cerevisiae tim10-1 ts strain growth, BacTiter-Glo, 24 h; inhibition, % at 20 µM; 2.2% of 330,000 active; AID 463190;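 active = inhibition of at least 40%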;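 also: mutant grown at 25 °C; 0% = DMSO wells with yeast and 100% = wells holding no yeast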
SKKanGAS inh: inhibitors of SKKanGAS S. pyogenes growth in kanamycin (SK-promoter or general growth effect). BacTiter-Glo, 6 h. inhibition, % at 7.5 µM. 1.3% of 300,000 active. AID 1662;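 active = mean replicate score, as percent of positive control median, at least 50; inconclusive = mean below 50 but one replicate at or above 50; inactive = mean and every replicate below 50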;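 also: strain carries kanamycin resistance gene driven by streptokinase promoter and grows in 40 µg/ml kanamycin; loss of luminescence reflects streptokinase promoter inhibition or plain growth inhibition; 0% = median of DMSO wells and 100% = positive control at its reference dose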
tim23-1 inh: tim23-1 yeast growth inhibition | S. cerevisiae tim23-1 growth, BacTiter-Glo luminescence, 24 h | inhibition, % at 20 µM | 1.3% of 330,000 active | AID 463212;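 active = growth inhibition of the mutant yeast at or above 50%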;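 also: temperature-sensitive mutant grown at 25 °C; plate controls were DMSO-treated mutant yeast for no effect and medium wells lacking yeast for full effect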
Calb FLC: C. albicans growth modulation with fluconazole | 0.57% of 300,000 active | AID 1979 | growth inhibition, % (test concentration not listed) | C. albicans CaCi-2 (fluconazole-resistant clinical isolate) + fluconazole, Alamar Blue growth, 48 h;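 active = growth inhibition above about 58% in most replicates, limit read from the data, passing the limit was not always enough; inconclusive = exactly half the replicates above a set limit; inactive = most replicates below a set limit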;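 also: all wells also contain fluconazole at 8 µg/ml as a sub-toxic cotreatment; 0% = median of DMSO wells and 100% = median of geldanamycin control wells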
PfHsp90 yeast 2: reduces growth (ATP signal) of yeast expressing P. falciparum Hsp90; S. cerevisiae expressing PfHsp90, BacTiter-Glo ATP, 48 h; yeast lacking PDR1 and PDR3 efflux regulators; inhibition, % at 9.4 µM; 0.32% of 310,000 active; AID 504621;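 active = every replicate shows inhibition above about 80%, whatever the replicate mean, limit read from the data; inconclusive = mean inhibition reaches the set limit but some replicate falls short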;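 also: 0% = DMSO neutral controls and 100% = 20 µM radicicol positive controls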
tim10-1 confirm: tim10-1 yeast growth inhibition, confirmed. inhibition, % at 20 µM. AID 463213. shares compounds with tim10-1 inh. S. cerevisiae tim10-1 ts strain growth, BacTiter-Glo, 24 h. 56% of 7,400 active;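 active = inhibition of yeast growth at or above a set limit in either of two repeat tests at 20 µM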;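 also: tim10-1 mutant grown at permissive 25 °C to find synthetic lethal compounds; 0% = DMSO yeast wells and 100% = medium wells without yeast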
tim10 confirm: confirmation of TIM10 yeast growth inhibitors | shares compounds with TIM10 inh | inhibition, % at 10 µM | S. cerevisiae tim10 strain growth, BacTiter-Glo luminescence, 24 h | 63% of 4,600 active;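 active = inhibition of yeast growth at or above a set limit in either of two replicates at 10 µM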;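 also: this counterscreen used the strain with wild-type TIM10; 0% = yeast with DMSO and 100% = medium wells lacking yeast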
tim23-1 conf: tim23-1 yeast growth inhibition, confirmed; 83% of 4,400 active; shares compounds with tim23-1 inh; S. cerevisiae tim23-1 growth, BacTiter-Glo luminescence, 24 h; AID 463218; inhibition, % at 20 µM;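 active = inhibition above about 39% in either of two replicate wells at 20 µM, limit read from the data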;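 also: temperature-sensitive tim23-1 mutant grown at 25 °C; 0% = DMSO wells with yeast and 100% = medium wells without yeast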
An asterisk follows results filed as active; u = inconclusive; x = no result shown. A selection: hits, their analogues and other compounds. The true share with any hit is near 4.7%.

SMILES | TIM10 inh | tim10-1 inh | SKKanGAS inh | tim23-1 inh | Calb FLC | PfHsp90 yeast 2 | tim10-1 confirm | tim10 confirm | others
COC(=O)C1=C(c2cccc(OCc3ccccc3)c2)C[C@@H]2CC[C@H]1N2C(=O)NCCc1ccc(F)cc1 | 7 | 12 | x | 22 | x | -18 | x | x
CN(C)C(=O)O/N=C(\N)COc1ccc(C(C)(C)C)cc1 | 73* | 14 | -15 | 59* | -2 | 13 | x | 81* | tim23-1 conf=54*
C=C(C)C(Cc1c(OC)ccc(C(=O)/C=C/c2ccc(O)cc2)c1O)OO (stereo not given) | 46* | 44* | x | 75* | x | x | 65* | 69* | tim23-1 conf=76*
CN1C(=O)C(Cc2nc3ccccc3c(=O)n2-c2ccccc2)c2ccccc21 (stereo not given) | 52* | 43* | -1 | 36 | -23 | -2 | 37* | 39*
O=C1NC(=O)C(Nc2ccc(Cl)c(Cl)c2)C(=O)N1 | x | x | x | x | x | 14 | x | x
CCCCCCC(C)(C)c1ccc([C@@H]2C[C@H](O)CC[C@H]2CCCO)c(O)c1 | 12 | 34 | x | 40 | x | -34 | x | x
O=S(=O)(O)C(=Cc1ccccc1)c1ccccc1 (tested in a mixture with another compound) | x | x | x | x | x | -7 | x | x
CCOP(=O)(NC(C)C)Oc1ccc(SC)c(C)c1 (stereo not given) | x | x | x | x | x | -18 | x | x
COCCNC(=O)c1c(N)n(CCC(C)C)c2nc3ccccc3nc12 | 42* | 48* | 17 | 44 | -9 | -44 | 26 | 19
COc1cc2c(cc1OC)CN(c1ccc([N+](=O)[O-])c(C(F)(F)F)c1)CC2 | 54* | 60* | 0 | 41 | -9 | -8 | 55* | -12
CCC(=NCc1ccco1)c1c(O)n(C2CCCCC2)c(=O)[nH]c1=O | 40* | 34 | 0 | 42 | -6 | 8 | x | 24
C=CCN(CC=C)C(=O)CCN1CC1C (stereo not given) | x | x | x | x | x | -8 | x | x
CCOC(=O)C(O)(c1ccc(N(C)C(=O)c2ccc(Cl)c(Cl)c2)cc1)C(F)(F)F (stereo not given) | -16 | 13 | 12 | 13 | -7 | -18 | x | x
CNc1ccc2oc(C[C@H]3O[C@@]4(CC[C@H]3C)O[C@H]([C@H](C)C(=O)c3ccc[nH]3)[C@H](C)C[C@H]4C)nc2c1C(=O)O | -20 | 56* | 107* | 54* | x | 111* | 29 | x | tim23-1 conf=37
O=C1/C(=C\c2ccc(Cl)c(Cl)c2)N2CCC1CC2 | 11 | 42* | -2 | 52* | -25 | -4 | 23 | x | tim23-1 conf=35
Cc1cc([N+](=O)[O-])c(Cl)cc1NC(=O)C(C)C | 2 | 2 | 1 | 12 | -4 | 28 | x | x
CN1/C(=C\C=C\C2=[N+](C)c3ccc4ccccc4c3C2(C)C)C(C)(C)c2ccccc21 | 74* | 77* | x | 85* | x | x | 56* | 80* | tim23-1 conf=79*
Cc1ccc(CN2CCCN(Cc3ccc(Cl)cc3)S2(=O)=O)cc1 | 1 | 7 | 23 | 7 | -2 | 4 | x | x
COC(=O)C12CCc3c(ccc4cc(OC)ccc34)C1=CC(=O)C2 (stereo not given) | x | x | x | x | x | 6 | x | x
CCn1nc(-c2ccccc2)nc2c(=O)n(C)c(=O)nc1-2 | 96* | 80* | 95* | 85* | 90* | 107* | 83* | 97* | tim23-1 conf=83*
N#CC1(c2ccccc2)CCN(C2CC(=O)N(c3cccc(F)c3)C2=O)CC1 (stereo not given) | -1 | 6 | 1 | 13 | 13 | 5 | x | x
Cc1nc2c(=O)n(C)c(=O)nc-2n(C)n1 | 24 | 42* | 78* | 54* | 19 | 7 | 22 | x | tim23-1 conf=63*
Cc1cc([N+](=O)[O-])c2ccccc2[n+]1[O-] | 87* | 68* | 0 | 79* | u | 108* | 61* | 87* | tim23-1 conf=64*
